In publication PMC12136788 one finds binding signal data, which are given here for 14 molecules.

T1: UNK ZnF1-3 (human, UniProt Q9C0B0 31-174)
T1 sequence: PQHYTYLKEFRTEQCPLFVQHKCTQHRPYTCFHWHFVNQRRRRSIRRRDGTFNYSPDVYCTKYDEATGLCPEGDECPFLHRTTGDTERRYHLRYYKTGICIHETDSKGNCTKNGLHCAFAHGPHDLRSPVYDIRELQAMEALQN

B1: chr1:66463027:66463028:+_ENSMUSG00000015222_ENSMUST00000114013|mus_hu|motif|central (ssRNA)
RNA: GGGAGUUCUACAGUCCGACGAUCUUUUCUUUCAGGAGUGGAAAUUCUGCCUCUCCCGGUUUUAAAAGGCUUUUCUUUUCGGUGUUUCUCAAGAGAUGAUCUCCGAGCUUCCUUUUCAGCUUUCUCCUCUUUAGGAAUAGUUUCCAACAGAGGAUUGAGCAUCA
B2: 18138343_18138463_2469_3pUTR_ENSMUSG00000026740_ENSMUST00000166495|mouse|control|control (ssRNA)
RNA: GGGAGUUCUACAGUCCGACGAUCUUAGAUCCAUGUAUUCAUGUGCAUGUGUCUAUGUGGGCUCGGAUGUGUGUGCUGUACCACAAUAUGAAUGCAGAGGUCAGAGGACAGCUCCUGUGAACAUGUGCUUGCUGGAGAGUGAGUCAACAGAGGAUUGAGCAUCA
B3: chr17:88379672:88379673:+_ENSMUSG00000005370_ENSMUST00000005503|mus_mus|motif|central (ssRNA)
RNA: GGGAGUUCUACAGUCCGACGAUCUCCCUUUUGGGCUUCCUUUGACUUUGAACCUGUAUAUGGCUUUAACAUCCUUUUGCGGACCCAGCCCCUUGUUGGGCUGUCAUCAAAGAACUGUACAUGAACACGGACAGAUUUCCCUUUCAACAGAGGAUUGAGCAUCA
B4: chr2:48026839:48026840:+_ENSG00000116062_ENST00000540021|hu_hu|hu_hu_hu_mus_False|48_78 (ssRNA)
RNA: GGGAGUUCUACAGUCCGACGAUCAUAGUGAGCCACUAGCGUCCUAAAUCUGGAACAAUGGCGAUCAUCCGAAAACUGGCCGAUGAAAAACUUUCCCAGUGAAGUGUCCACAAAGCAAACACCAUACACACGAGUGUGACCAGACAACAGAGGAUUGAGCAUCA
B5: chr1:55207850:55207851:+_ENSMUSG00000025979_ENSMUST00000162364|mus_hu|FALSE|FALSE (ssRNA)
RNA: GGGAGUUCUACAGUCCGACGAUCCCGAUGAUGAAAAUAAGCAUGUGAAAAUAUUCUGUAAAUCCUACGGCAUACUGAUCCUAGUUUCGCUACAGAUGAUUCCUUUAUGCUAACCCUGCUGGGAAAAUAUUUAUUGCUAUUCAGCAACAGAGGAUUGAGCAUCA
B6: chr1:213302989:213302990:+_ENSG00000136643_ENST00000366960|hu_hu|motif|central (ssRNA)
RNA: GGGAGUUCUACAGUCCGACGAUCAGAAGCAACAGCCCCUAGUGCUGAAGAAUCCGAAGAAAGAUUGAGACCAAAAGUUCGGAUGGGAGAAUUUUGAUUGGAAGCCAUUCCAUCAUCUAACUCAGCAAGAGAAUCCACAUCAACCAACAGAGGAUUGAGCAUCA
B7: chr1:163117127:163117128:-_ENSG00000143248_ENST00000313961|hu_mus|hu_hu_hu_mus_False|78_98 (ssRNA)
RNA: GGGAGUUCUACAGUCCGACGAUCUGCUACAAAGGAUGGAGGAAAUAUCACAGGGCAUGAUUUCAUAGCCUGACCAGAUGACUACUUGAUUAGCUCCUUAUAAAAUUCAGAGCGCACAAAGCGGGGCAGAGAAUCCUUCUCCAUCAACAGAGGAUUGAGCAUCA
B8: chr3:131220538:131220539:-_ENSG00000114686_ENST00000264995|hu_mus|motif|central (ssRNA)
RNA: GGGAGUUCUACAGUCCGACGAUCUUCUUCAGAAAGAUGUUCAUCCCACCAAGUACUACUCUUGCUGUGGAGAUUUCGGACAAAGAACAAGAUAUUCUUUCUUCUCUCUAAGCCGGGGUCAGCACCUAGGCCUCUGGCGCCACACAACAGAGGAUUGAGCAUCA
B9: chr6:82862619:82862620:-_ENSMUSG00000000627_ENSMUST00000000641|mus_mus|FALSE|FALSE (ssRNA)
RNA: GGGAGUUCUACAGUCCGACGAUCAACCUGCUUGUAAUUUCCUACACACUUUUCUGGGUUCCUUUUGUCAUCCCUCAAUAGCUAGAAUGUUGUGAAGUUCAUUUUAAAUGGAAGCCAAGGAAAGAGGGCUCAGCCUCCACUCCACAACAGAGGAUUGAGCAUCA
B10: chr4:107545374:107545375:+_ENSMUSG00000028613_ENSMUST00000106731|mus_mus|FALSE|FALSE (ssRNA)
RNA: GGGAGUUCUACAGUCCGACGAUCGUUGAUGGAUAGCCACAAAGCAUAAUUUUAUUUACAAAAAAAUCAAGCCCCUCAAACCUAAAAAAGCUCUCAACUCAAACAUCCUCUGUAAAUACUGUAUUCAAAUGAUGAGUGAAGUUUCAACAGAGGAUUGAGCAUCA
B11: chr1:174973770:174973771:+_ENSG00000116161_ENST00000406752|hu_mus|FALSE|FALSE (ssRNA)
RNA: GGGAGUUCUACAGUCCGACGAUCGAGUUCCGUCUCAAUCUUGGACUUUUCACUUGUAAGAGUAUCACGUAGUCUUUUCCUAGUGGACUUUUCCAGCAAUACUUUGACCUCUUCUAGGUCUUUCUGCAACUCUUCCAAAACGGACAACAGAGGAUUGAGCAUCA
B12: chr22:19452774:19452775:-_ENSG00000070010_ENST00000399523|hu_hu|hu_hu_hu_mus_False|1_68 (ssRNA)
RNA: GGGAGUUCUACAGUCCGACGAUCCUUCUCAUUGUAGUUGAUAGCAAUCACAUCUCCAGUCGUCAGACAGGCAAAGUUUCUCAAUGCAUUUUCUAAUACCGCUUUAGGGUUGGUAAUAUCCAGGAAGUCUGGGCUCUGAGGUUGCAACAGAGGAUUGAGCAUCA
B13: 64993253_64993373_409_3pUTR_ENSMUSG00000029920_ENSMUST00000031984|mouse|control|control (ssRNA)
RNA: GGGAGUUCUACAGUCCGACGAUCCUUCAGCACUAAGAGAAAUUGGUGACGAAGGACGGGCCUGGGAGGGCUGAGGGGCUGCUUCGGGUGCUUCCUCAAUCUUACUCCUUUUCUCAAAGCGAAAACGGUCCAAGUUGAAAAGAUCAACAGAGGAUUGAGCAUCA
B14: chr2:160855017:160855018:-_ENSMUSG00000057133_ENSMUST00000039782|mus_hu|FALSE|FALSE (ssRNA)
RNA: GGGAGUUCUACAGUCCGACGAUCAUCCUUUUCGAGCUCUUCCAUUGUGGCCCAUUUACAAUGUAAGUAGGAAAAAUUUCUAUACUUAACGUAGAACAGCUCCAAGUCGAACGGAGGUUCUCCUGGGUGAACCUCCUGGACAGUCAACAGAGGAUUGAGCAUCA

Whole data set: some 24,000 sequences, median “enrichment r” near 0.99, cut for the highest 2% near 3.7. Not all results are given here.

In the assay the target is T1, UNK ZnF1-3. As to the kind of experiment: nsRBNS (natural sequence RNA bind-n-seq); RBNS binding buffer (assumed for nsRBNS): 25 mM Tris pH 7.5, 150 mM KCl, 3 mM MgCl2, 0.01% Triton X-100, 500 ug/ml BSA, 20 U/ml SUPERase-In, 4 C; UNK is unkempt and MSI1 is Musashi-1; names of the RNAs are library labels; protein concentration not given here; high values mean tight binding.
On to B1, for which the binding signal worked out at 0.426 enrichment R. B2 registered a binding signal of 1.27 enrichment R.

B3: the binding signal was 0.538 enrichment R. Next, B4: 1.26 enrichment R; B5: 1.13 enrichment R.

With B6, the binding signal amounted to 2.3 enrichment R.

Molecule B7 yielded a binding signal of 1.46 enrichment R.

Molecule B8 returned a binding signal of 0.785 enrichment R. Next, B9: 0.841 enrichment R; B10: 1.47 enrichment R. Next, B11: 0.405 enrichment R; B12: 1.02 enrichment R. In turn, B13 came in with a binding signal of 1.21 enrichment R. For B14, the binding signal was found to be 0.672 enrichment R.
